# Where “and” joins values, the source holds several entries; their conditions need not be identical. Equal entries are not always repeated. The whole screen tested about 37,000 compounds, of which about 290 (0.78%) were called active. Another 10% or so got no clear call; they are omitted.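 Rule for the calls: active = mean inhibition of at least 10% in the main channel, exceeding the control channel by a set limit; inconclusive = inhibition of 10% or more but channel gap under a set limit; inactive = mean inhibition below 10%.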 For the sample, actives were picked, then their nearest neighbours and some compounds at random.
# Assay: inhibitors of DUX4-driven ZSCAN4 reporter expression, primary screen, 293T cells, Gaussia and Italica luciferase (AID 1224904);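 for activity change, negative = inhibition: 0% = median of neutral control wells and -100% = median of positive control wells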
# Settings: 293T-iDUX4 ZSCAN4-Gaussia luciferase reporter, 24 h, stronger effect = lower value, concentration not given here; for Gaussia minus Italica difference: measured here: selective DUX4 reporter inhibition
# [1] = measured here: Italica tet-on control reporter
Structure (SMILES),"activity change, negative = inhibition","activity change, negative = inhibition [1]",Gaussia minus Italica difference
CCC(=O)Nc1ccc2c(c1)C(=O)N(C)C[C@H](OC)[C@@H](C)CN(Cc1nccs1)[C@H](C)CO2,-5.35% (inactive),4.67%,-10%
CCCNC(=O)N1C[C@@H](O)COC[C@H]2O[C@H](CC(=O)N3CCC(Cc4ccccc4)CC3)CC[C@@H]21,-2.96% (inactive),-2.25%,-0.719%
CCC(=O)N1CCC2(CC1)CN(Cc1cccc(Cl)c1)[C@@H](CO)c1c2c2ccc(OC)cc2n1C,-5.44% (inactive),-3.43%,-2.02%
Cc1ccccc1S(=O)(=O)Nc1ccc2c(c1)C(=O)N(C)[C@@H]1CC[C@@H](CC(=O)O)O[C@@H]1CO2,-2.51% (inactive),-0.782%,-1.73%
CNC(=O)C[C@@H]1CC[C@H]2[C@H](COc3ccc(NC(=O)C4CC4)cc3C(=O)N2C)O1,2.13% (inactive),-0.014%,2.15%
COc1ccc2c3c([nH]c2c1)[C@@H](CO)N(Cc1cc(F)ccc1F)CC31CN(C(=O)C2CCC2)C1,-77.2% (active),-43.6%,-33.6%
CCCNC(=O)N1C[C@@H](O)COC[C@H]2O[C@H](CC(=O)NCCCN3CCOCC3)CC[C@@H]21,5.88% (inactive),6.39%,-0.509%
C/C=C/c1ccc(C2[C@H]3CNC[C@@H]2N3C(=O)Nc2cc(F)ccc2F)cc1 (stereo partly specified),15.1% (inactive) and 2.98% (inactive),3.89% and 2.36%,11.2% and 0.626%
CCC(=O)N(C)C[C@H]1[C@H](c2ccc(-c3ccccc3F)cc2)[C@@H](CO)N1C(C)=O,3.08% (inactive),7.42%,-4.34%
COc1ccc2c3c(n(C)c2c1)[C@@H](CO)N(C(=O)C1CC1)CC31CN(C(=O)C2CCOCC2)C1,9.17% (inactive),2.05%,7.12%
CC(C)CN(C[C@@H]1N[C@@H](CO)[C@H]1c1ccccc1)C(=O)CN(C)C,0.487% (inactive),0.95%,-0.462%
COc1ccc2c3c([nH]c2c1)[C@@H](CO)N(C(=O)NC(C)C)CC31CN(C(=O)C2CCCC2)C1,6.7% (inactive),0.3%,6.4%
C/C=C/c1ccc2c(c1)O[C@@H](CN(C)C(=O)c1ccccn1)[C@H](C)CN([C@@H](C)CO)S2(=O)=O,-2.65% (inactive),3.66%,-6.3%
CCNC(=O)[C@H]1[C@H](CO)[C@H]2Cn3c(ccc(-c4ccc(OC)cc4)c3=O)[C@H]2N1Cc1ccccc1,-4.11% (inactive),-4.47%,0.354%
COc1ccc2c3c(n(C)c2c1)[C@@H](CO)N(C(=O)c1ccccn1)CC31CN(C)C1,15.3% (inactive),6.61%,8.66%
CCCC#Cc1ccc([C@@H]2[C@@H](C#N)N(C(=O)C3CCC3)[C@H]2CO)cc1,0.61% (inactive),1.62%,-1.01%
COc1ccc(S(=O)(=O)N2CCCCN3[C@H](CO)[C@@H](c4ccc(C#CC(C)C)cc4)[C@H]3C2)cc1,-31.7% (active),-3.69%,-28%
COc1ccc(C#Cc2ccc3c(c2)[C@H]2[C@H](CCN2Cc2nccs2)[C@@H](CO)N3)cc1,-46.9% (active),-18.3%,-28.6%
CCCNC(=O)[C@@H]1[C@@H](CO)[C@@H]2Cn3c(cccc3=O)[C@H]1N2C(=O)Nc1cc(F)ccc1F,6.78% (inactive),10.8%,-3.98%

Structure (SMILES),"activity change, negative = inhibition","activity change, negative = inhibition [1]",Gaussia minus Italica difference
CN1c2ccc(-c3ccccc3F)cc2[C@@H]2[C@@H](CCN2C(=O)CN2CCOCC2)[C@H]1CO,0.948% (inactive),9.9%,-8.96%
CCCNC(=O)C[C@H]1CC[C@H]2[C@H](COc3ccc(NC(=O)CC)cc3C(=O)N2C)O1,2.97% (inactive),-1.81%,4.79%
COc1ccccc1NC(=O)N1[C@@H]2CNC[C@H]1C2c1ccc(-c2ccccc2C)cc1 (stereo partly specified),17.2% (inactive),3.5%,13.7%
C[C@@H]1CCCCO[C@H](CN(C)Cc2ccc(C(=O)Nc3ccccc3N)cc2)[C@H](C)CN([C@H](C)CO)C(=O)c2cc(N(C)C)ccc2O1,1.16% (inactive),0.261%,0.898%
COc1cccc(CN2[C@H](CO)[C@@H]3c4ccccc4N(C(=O)c4ccncc4)C[C@@H]32)c1,-3.19% (inactive),4.06%,-7.25%
COCC(=O)Nc1ccc2c(c1)C(=O)N(C)[C@@H]1CC[C@@H](CC(=O)NCCCN(C)C)O[C@@H]1CO2,-2.75% (inactive),-0.412%,-2.33%
N#C[C@H]1[C@@H](c2ccc(-c3ccccc3F)cc2)[C@H](CO)N1C(=O)c1ccccn1,2.62% (inactive),1.69%,0.933%
CCC(=O)N1CC2(C1)[C@@H](c1ccc(C3=CCCC3)cc1)[C@@H](CO)N2C(=O)COC,2.59% (inactive),3.57%,-0.983%
O=C(CC(F)(F)F)N1C[C@H]2[C@@H](c3ccccc31)[C@H](CO)N2C(=O)Cc1cccnc1,2.67% (inactive),0.448%,2.22%
COc1ccccc1CN1[C@@H]2CNC[C@H]1C2c1ccc(-c2cccc(C#N)c2)cc1 (stereo partly specified),2.24% (inactive) and -7% (inactive),7.91% and -13.5%,-5.67% and 6.5%
Cc1ccccc1-c1ccc([C@H]2[C@H](CO)N3C(=O)CN(C(=O)c4cccnc4)C[C@@H]23)cc1,6.89% (inactive),11.7%,-4.8%
O=C(Nc1ccccc1F)N1C[C@H]2[C@@H](c3ccccc31)[C@H](CO)N2C(=O)c1ccccn1,-3.65% (inactive),-2.86%,-0.784%
Cn1cnc(CCNC(=O)C[C@H]2CC[C@H]3[C@@H](COC[C@H](O)CN3C(=O)C3CCCC3)O2)c1,4.42% (inactive),-1.98%,6.41%
COc1ccccc1NC(=O)N[C@H]1C=C[C@H](CC(=O)N[C@@H](C)c2ccccc2)O[C@H]1CO,-2% (inactive),-1.1%,-0.906%
COc1ccccc1C#Cc1ccc([C@@H]2[C@@H](CO)N3CCCCN(S(C)(=O)=O)C[C@@H]23)cc1,-1.08% (inactive),5.65%,-6.73%
COCC(=O)N1CC2(C1)[C@H](c1ccc(-c3cccc(F)c3)cc1)[C@@H](CO)N2C(=O)COC,6.28% (inactive),3.24%,3.04%
C[C@@H]1CN([C@H](C)CO)S(=O)(=O)c2ccc(C#CC3CCCC3)cc2O[C@@H]1CN(C)Cc1ccccc1C(=O)O,-1.04% (inactive),-2.07%,1.03%
CCCNC(=O)N1C[C@@H]2[C@H](c3ccccc31)[C@@H](CO)N2C(=O)NC(C)C,-3.62% (inactive),0.166%,-3.78%
O=C(C[C@H]1CC[C@@H]2[C@H](COC[C@H](O)CN2S(=O)(=O)c2ccccc2)O1)N1CCOCC1,7.87% (inactive),8.06%,-0.196%

Structure (SMILES),"activity change, negative = inhibition","activity change, negative = inhibition [1]",Gaussia minus Italica difference
C[C@H](CO)N1C[C@H](C)[C@H](CN(C)C(=O)CCN(C)C)OCc2ccccc2-c2c(n(C)c3ccccc23)C1=O,0.0892% (inactive),6.32%,-6.23%
COc1ccccc1-c1ccc2n(c1=O)C[C@@H]1[C@@H](CO)[C@H](C(=O)NCc3ccccc3Cl)N[C@H]21,-0.143% (inactive),-7.51%,7.37%
CCCNC(=O)N1C[C@@H](O)COC[C@@H]2O[C@H](CC(=O)N3CCN(C)CC3)CC[C@H]21,1.94% (inactive),0.769%,1.17%
C[C@@H]1CN([C@@H](C)CO)C(=O)c2c(c3ccccc3n2C)-c2ccccc2CO[C@@H]1CN(C)S(=O)(=O)c1cccs1,10.1% (inactive),4.92%,5.19%
CCNC[C@@H]1[C@@H](c2ccccc2)[C@@H](CO)N1C(=O)Cc1ccccn1,-0.0686% (inactive),0.573%,-0.642%
CN(C)CC#Cc1ccc([C@@H]2[C@H](CO)N3CCCCN(C(=O)Nc4ccc(F)cc4)C[C@@H]23)cc1,15.2% (inactive),5.12%,10.1%
CCCN1C[C@@H](C)[C@@H](OC)CN(C)C(=O)c2cc(NC(=O)Nc3cccc(F)c3)ccc2OC[C@@H]1C,-9.36% (inactive),-5.66%,-3.7%
CCCNC(=O)N(C)C[C@@H]1Oc2ncc(C#CCc3ccccc3)cc2C(=O)N([C@@H](C)CO)C[C@H]1C,5.53% (inactive),3.94%,1.6%
COCC(=O)N[C@@H]1C=C[C@@H](CC(=O)N2CCCCC2)O[C@@H]1CO,6.06% (inactive),-1.08%,7.14%
COCC(=O)Nc1ccc2c(c1)C(=O)N(C)[C@@H]1CC[C@H](CC(=O)NCCc3ccccc3)O[C@@H]1CO2,0.635% (inactive),5.13%,-4.5%
O=C(CN1CCOCC1)N1CCCCN2[C@H](CO)[C@H](c3ccc(Br)cc3)[C@H]2C1,9.07% (inactive),-4.46%,13.5%
O=C([C@H]1[C@H](CO)[C@H]2Cn3c(cccc3=O)[C@@H]1N2Cc1cocn1)N1CCCCC1,0.941% (inactive),1.28%,-0.343%
C[C@H](NC(=O)C[C@H]1C=C[C@H](NS(=O)(=O)c2cccc(F)c2)[C@@H](CO)O1)c1ccccc1,2.8% (inactive),1.12%,1.67%
C[C@H]1CN([C@@H](C)CO)C(=O)c2c(c3ccccc3n2C)-c2ccccc2CO[C@H]1CN(C)Cc1ccc2c(c1)OCO2,3.62% (inactive),-0.444%,4.06%
Cc1ccccc1-c1ccc(C2[C@@H]3CN(C(=O)C4CCCCC4)C[C@H]2N3)cc1 (stereo partly specified),-6.47% (inactive),-0.357%,-6.12%
C[C@@H](O)C#Cc1ccc([C@@H]2[C@H]3CN(S(=O)(=O)c4ccccc4)CCCCN3[C@H]2CO)cc1,25.7% (inactive),12.9%,12.9%
CCC(=O)N1CC2(C1)[C@@H](c1ccccc1)[C@H](CO)N2CC1CCOCC1,-0.159% (inactive),8.93%,-9.09%
O=C(Nc1cccc(F)c1)N1CCCCN2[C@H](CO)[C@H](c3ccc(C#CC4CC4)cc3)[C@@H]2C1,-32.4% (active),5.1%,-37.5%
CCN(C[C@@H]1[C@@H](c2ccccc2)[C@H](CO)N1C(C)=O)C(=O)NC(C)C,-4.96% (inactive),-1.07%,-3.89%

# — PubChem BioAssay AID1224904 (Broad Institute, 2016)
